This passage reports inhibition results from ChEMBL document CHEMBL1961873, “Compounds: GSK PKIS; Assays: Nanosyn kinase panel” (2012).

For the first assay, the target named is Protein kinase C eta type (Homo sapiens) (UniProt P24723). Conditions: at 1 µM.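 Further: value is the mean inhibition, from GSK PKIS.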
Protein kinase C eta type (Homo sapiens), sequence (P24723 whole entry): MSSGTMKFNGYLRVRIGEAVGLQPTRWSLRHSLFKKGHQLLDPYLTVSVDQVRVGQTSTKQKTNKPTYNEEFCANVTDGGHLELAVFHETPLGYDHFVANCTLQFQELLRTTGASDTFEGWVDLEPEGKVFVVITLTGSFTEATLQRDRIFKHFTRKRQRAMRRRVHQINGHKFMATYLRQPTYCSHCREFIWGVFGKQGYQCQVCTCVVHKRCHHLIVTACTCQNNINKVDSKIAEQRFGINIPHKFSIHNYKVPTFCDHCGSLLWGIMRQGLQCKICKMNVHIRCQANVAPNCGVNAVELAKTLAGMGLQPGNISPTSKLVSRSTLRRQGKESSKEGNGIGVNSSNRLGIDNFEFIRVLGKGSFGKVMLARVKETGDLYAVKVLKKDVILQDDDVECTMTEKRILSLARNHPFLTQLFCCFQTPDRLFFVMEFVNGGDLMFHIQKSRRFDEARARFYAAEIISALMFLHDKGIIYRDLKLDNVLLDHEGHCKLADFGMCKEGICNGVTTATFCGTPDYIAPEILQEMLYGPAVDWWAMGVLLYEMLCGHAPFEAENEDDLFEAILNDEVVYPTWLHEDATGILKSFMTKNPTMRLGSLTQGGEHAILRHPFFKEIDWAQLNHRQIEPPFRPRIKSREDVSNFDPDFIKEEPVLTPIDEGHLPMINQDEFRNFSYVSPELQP
As a reminder, the inhibition is the change of the read-out against control, counted positive when it falls. `Fc1ccc(-c2ncn(C3CCNCC3)c2-c2ccnc(Oc3ccc(Oc4ccccc4)cc3)n2)cc1`: the inhibition amounted to 5.81%.

In the case of `COc1ccc(-c2ccc3c(NC(=O)C4CC4)n[nH]c3n2)cc1`, the inhibition came to 1.68%.

Take `CN(c1ccc(NC(=O)Nc2c(Cl)cccc2Cl)cc1)c1ccnc(Nc2cccc(CS(C)(=O)=O)c2)n1`: the inhibition came out at 3.8%.

With `Fc1ccc(-c2ncn(C3CCNCC3)c2-c2ccnc(Oc3ccc(F)c(F)c3)n2)cc1`, the inhibition came to 5.62%.

As to `Cc1ccc(NC(=O)c2ccoc2)cc1-c1ccc(C(=O)NCC2CC2)cc1`, the inhibition was determined as 3.88%.

Take `NCc1ccc(-n2c(-c3nonc3N)nc3cnccc32)cc1`: the inhibition was found to be 88.4%.

With `NC(=O)c1ccc(Oc2nccc(-c3c(-c4ccc(F)cc4)ncn3C3CCNCC3)n2)cc1`, the inhibition amounted to 5.97%.

`CCc1nccc2c1nc(-c1nonc1N)n2CC`: the inhibition stood at 21.1%.

For `CCC(=O)Nc1ccc(C)c(-c2ccc(C(=O)NCC3CC3)cc2)c1`, the inhibition turned out to be 3.46%.

As for `CN(C)CCOc1ccc(-c2cc(-c3ccc4c(c3)CCC4=NO)c(-c3ccncc3)o2)cc1`, the inhibition is -1.11%.

Consider `Nc1nccc(-c2c(-c3ccc(F)cc3)ncn2C2CCC(O)CC2)n1` (configuration not stated), for which the inhibition is -1.04%.

On to `COc1ccc2cc(-c3c(-c4ccncc4)nc(-c4ccc([S+](C)[O-])cc4C)n3C)ccc2c1` (configuration not stated), for which the inhibition was 0.69%.

Consider `CCS(=O)(=O)c1ccc(OC)c(Nc2ncc(-c3cccc(-c4ccccc4F)c3)o2)c1`, for which the inhibition was -1.48%.

For the compound `NS(=O)(=O)c1ccc(Nc2cc(-c3ccc(O)c(F)c3)n[nH]2)cc1`, the inhibition was -5.2%.

As to `O=C(Nc1n[nH]c2cc(-c3cc(F)ccc3F)ccc12)C1CC1`, the inhibition was 3.93%.

As for `NS(=O)(=O)c1ccc(N/N=C2\C(=O)Nc3ccc(C(=O)NCCCn4ccnc4)cc32)cc1`, the inhibition worked out at 4.66%.

Turning to `CCN(CC)Cc1ccc(Nc2nccc(-c3cnn4ncccc34)n2)cc1`, the inhibition was found to be 7.25%.

In the case of `COc1ccc2ncn(-c3cc(O[C@H](C)c4ccccc4Cl)c(C(N)=O)s3)c2c1`, the inhibition is 3.95%.

The next assay deals with Protein kinase C gamma type (Homo sapiens) (UniProt P05129). Conditions: at 0.1 µM.
Turning to `C[C@@H](Oc1cc(-n2cnc3ccc(OCC4CCN(C)CC4)cc32)sc1C(N)=O)c1ccccc1Cl`, the inhibition amounted to 3.17%.

Take `CCc1cccc(CC)c1/C=C/c1cncc(C(=O)NC)c1`: the inhibition was determined as 1.06%.

As for `CS(=O)(=O)CCNCc1cc(-c2cc3c(Nc4ccc(OCc5cccc(F)c5)c(Cl)c4)ncnc3s2)cs1`, the inhibition amounted to 2.95%.

As to `Cc1nnc(-c2ccc(C)c(-c3ccc(C(=O)NCc4ccc(Cl)cc4)cc3)c2)o1`, the inhibition was 2.61%.

For `CN1CCN(CCCNc2nc3ccc(Oc4ccc(NC(=O)Nc5cc(C(F)(F)F)ccc5F)cc4)cc3[nH]2)CC1`, the inhibition worked out at 1.25%.

Consider `NS(=O)(=O)c1ccc(N/N=C2\C(=O)Nc3ccc(-c4cnco4)cc32)cc1`, for which the inhibition is -1.13%.

In the case of `Fc1ccc(-c2ncn(C3CCNCC3)c2-c2ccnc(Oc3ccc4c(c3)OCO4)n2)cc1`, the inhibition is 0.91%.

Take `COc1ccc(C2=C(N3CCc4ccccc43)C(=O)NC2=O)cc1`: the inhibition was 4.16%.

Consider `O=C1Nc2ccc(I)cc2C1=Cc1cc(Br)c(O)c(Br)c1`, for which the inhibition came to 2.32%.

As for `Fc1ccc(-c2ncn(CCCN3CCOCC3)c2-c2ccncc2)cc1`, the inhibition is -1.84%.

With `CN(C)CCCNc1nccc(-c2c(-c3ccc(F)cc3)nn3cc(C(F)(F)F)ccc23)n1`, the inhibition was 1.19%.

Take `COc1cccc(/C=N/Nc2ncnc3c2cnn3-c2cccc(OC)c2)c1`: the inhibition is 3.43%.

In the case of `O=C1Nc2ccccc2/C1=C/Nc1ccc(-n2cncn2)cc1`, the inhibition stood at 0.54%.

Take `COc1cc2ncn(-c3cc(OCc4cccs4)c(C(N)=O)s3)c2cc1OC`: the inhibition amounted to 4.75%.

Consider `Fc1ccc(-c2nc3n(c2-c2ccncc2)CCS3)cc1`, for which the inhibition stood at 2.76%.

For the compound `O=C1NC(=O)C(c2cccc(Cl)c2)=C1Nc1ccc(Cl)c(C(=O)O)c1`, the inhibition was found to be 4.02%.

For `Fc1ccc(-c2ncn(C3CCNCC3)c2-c2ccnc(Oc3ccc(Oc4ccccc4)cc3)n2)cc1`, the inhibition was determined as 2.37%.

Regarding `COc1ccc(-c2ccc3c(NC(=O)C4CC4)n[nH]c3n2)cc1`, the inhibition is 0.57%.

As to `CN(c1ccc(NC(=O)Nc2c(Cl)cccc2Cl)cc1)c1ccnc(Nc2cccc(CS(C)(=O)=O)c2)n1`, the inhibition came to 3.61%.

As to `Fc1ccc(-c2ncn(C3CCNCC3)c2-c2ccnc(Oc3ccc(F)c(F)c3)n2)cc1`, the inhibition worked out at 1.57%.

For the compound `Cc1ccc(NC(=O)c2ccoc2)cc1-c1ccc(C(=O)NCC2CC2)cc1`, the inhibition is -1.55%.

As for `NCc1ccc(-n2c(-c3nonc3N)nc3cnccc32)cc1`, the inhibition was found to be 4.15%.

For `NC(=O)c1ccc(Oc2nccc(-c3c(-c4ccc(F)cc4)ncn3C3CCNCC3)n2)cc1`, the inhibition was found to be 2.56%.

On to `CCc1nccc2c1nc(-c1nonc1N)n2CC`, for which the inhibition is -1.83%.

For `CCC(=O)Nc1ccc(C)c(-c2ccc(C(=O)NCC3CC3)cc2)c1`, the inhibition was found to be 0.1%.

For `CN(C)CCOc1ccc(-c2cc(-c3ccc4c(c3)CCC4=NO)c(-c3ccncc3)o2)cc1`, the inhibition was 0.61%.

`Nc1nccc(-c2c(-c3ccc(F)cc3)ncn2C2CCC(O)CC2)n1` (configuration not stated): the inhibition is -3.99%.

`COc1ccc2cc(-c3c(-c4ccncc4)nc(-c4ccc([S+](C)[O-])cc4C)n3C)ccc2c1` (configuration not stated): the inhibition was -0.82%.

Turning to `CCS(=O)(=O)c1ccc(OC)c(Nc2ncc(-c3cccc(-c4ccccc4F)c3)o2)c1`, the inhibition stood at 0.64%.

For `NS(=O)(=O)c1ccc(Nc2cc(-c3ccc(O)c(F)c3)n[nH]2)cc1`, the inhibition is -3.75%.

As to `O=C(Nc1n[nH]c2cc(-c3cc(F)ccc3F)ccc12)C1CC1`, the inhibition was found to be 2.77%.

On to `NS(=O)(=O)c1ccc(N/N=C2\C(=O)Nc3ccc(C(=O)NCCCn4ccnc4)cc32)cc1`, for which the inhibition was 3.24%.

As to `CCN(CC)Cc1ccc(Nc2nccc(-c3cnn4ncccc34)n2)cc1`, the inhibition amounted to 0.4%.

For the compound `COc1ccc2ncn(-c3cc(O[C@H](C)c4ccccc4Cl)c(C(N)=O)s3)c2c1`, the inhibition is 0.98%.
